This note sets out measurements from PubChem BioAssay (NCATS).

A short description of assay [1]: Quantitative High-Throughput drug screen in 47 multiple myeloma cell lines against the NCATS MIPE library collection: Delta47_JCRB cell viability assay (AID 1918925; note: nearly all actives have a fitted effect of over 45% in size; note: potency is the fitted concentration of half-maximal effect). The settings on record: Delta47 myeloma viability, CellTiter-Glo ATP, 48 h; series mostly up to 45.8 µM. In a few lines:
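We plated 500 myeloma cells per well, pinned in MIPE 4.0 compounds, and incubated for 48 hours at 37C. ATP was then quantified with CellTiter-Glo, with DMSO and media-only wells defining 100% and 0%.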
(In general: ATP-based viability assays read luminescence as a measure of living cells.)

A short description of assay [2]: Quantitative High-Throughput drug screen in 47 multiple myeloma cell lines against the NCATS MIPE library collection: FR4_PLB cell viability assay (AID 1918924; note: nearly all actives have a fitted effect of over 35% in size). The settings on record: FR4_PLB myeloma cells viability, CellTiter-Glo ATP, 48 h; series mostly up to 45.8 µM. The procedure, abridged: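 Approved and investigational drugs from MIPE 4.0 were added by pin tool to 500 cells per well. After 48 hours at 37C, ATP-based CellTiter-Glo luminescence indicated remaining viability.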

Records with an inconclusive call do not appear. The source made the active and inactive calls. Calls come from the whole dose curve; as a rule, active = well fitted cell-killing curve with a large enough effect; inconclusive = small, poorly fitted or top-dose-only effect, or effect the other way; inactive = no such curve, though single readings can be large or run the other way.

Turning to `Cc1ccc([C@@H]2O[C@H](CO)[C@@H](O)[C@H](O)[C@@H]2O)cc1Cc1ccc(-c2ccc(F)cc2)s1`, the Potency in assay [1] is 20.9 µM (active).
Regarding `CC1(C)S[C@H]2[C@H](NC(=O)[C@@H](N)c3ccc(O)cc3)C(=O)N2[C@@H]1C(=O)O`, the Potency entry in assay [2] and in assay [1] was “inactive” in each case.
With `O=C1NC(=O)C(=Cc2ccc3nccnc3c2)S1`, the Potency in assay [1] is 6.45 µM (active).
